Bioassay records from PubChem BioAssay.
LDHA inh: inhibitors of human lactate dehydrogenase A. 480,000 compounds, 0.15% hits. activity change, % (values are at about 110 or 230 µM). AID 1347041. purified LDHA, NADH/diaphorase-resazurin fluorescence; hits give low values; in the data active = activity change below about -30%; inconclusive = mostly about -25% to -30%;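 note: plate controls were DMSO wells for no effect and wells without enzyme for full effect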
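Resorufin fluorescence (ex540/em590), read at 0 and 20 min after diaphorase/resazurin addition, reports the NADH left after a 5 min room-temperature reaction of 2 nM human LDH5 with 0.06 mM NADH and 0.2 mM pyruvate.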
Vif-APOBEC3F blk: inhibitors of Vif-A3F interaction; HeLa A3F-eYFP + Vif (tagged APOBEC3F with the HIV-1 protein that degrades it), YFP fluorescence increase; Potency, µM (series often up to 46.1 µM), for the others: at the highest dose activity, negative = active; 390,000 compounds, 0.2% hits; note: potency is the fitted concentration of half-maximal effect; % of control where 0% means no effect; nearly all actives have a fitted effect of over 65% in size
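HeLa cells stably expressing A3F-eYFP plus Vif, plated and incubated overnight at 37 deg C, then exposed to compounds overnight at 37 deg C. Blocked degradation read as raised yellow fluorescence (Ex 488/Em 500-530).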
Apoferritin bind: candidate novel general anesthetic via apoferritin binding | P02791 | apoferritin/1-aminoanthracene competitive binding, fluorescence | Potency, µM (doses to about 77.5 µM), without a hit: at the top dose activity change, negative = displacement, actives largely listed as inhibitors | 350,000 compounds, 0.074% hits | AID 485281; note: potency is the fitted concentration of half-maximal effect; % is set by controls: 0 for no effect and ±100 for the full control effect; nearly all actives have a fitted effect of over 20% in size
Target sequence (P02791 2-175 limits assumed): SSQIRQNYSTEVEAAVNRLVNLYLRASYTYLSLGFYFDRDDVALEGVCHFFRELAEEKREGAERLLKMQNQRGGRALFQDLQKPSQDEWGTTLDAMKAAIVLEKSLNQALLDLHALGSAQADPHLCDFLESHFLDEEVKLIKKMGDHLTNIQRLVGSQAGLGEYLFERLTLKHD
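Concentration-response curves derived by four-parameter Hill fitting of normalized fluorescence, where compounds displaced 1-AMA from 10 uM horse apoferritin following a brief 10 min room-temperature incubation; propofol titration acted as positive control.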
Epigenetic derep: derepresses silenced GFP reporter in murine cells; AID 1865; 280,000 compounds, 0.2% hits; murine LDR cells, GFP reporter derepression, 30 h; Potency, µM (series often up to 53.9 µM), inactives show at the highest dose GFP activation, most hits filed as activators; note: potency is the fitted concentration of half-maximal effect; % of control where 0% means no effect; nearly all actives have a fitted effect of over 60% in size
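GFP-positive cell count by laser-scanning cytometry (objects 20–120 um) after 30 h, 37 C compound exposure of murine LDR cells; reporter is CMV-GFP integrated at a silenced locus, inducible by HDAC or DNMT inhibitors.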
Vif-A3G inh: inhibitors of Vif-APOBEC3G interaction. Q9HC16. HeLa A3G-eYFP + Vif (tagged APOBEC3G with the HIV-1 protein that degrades it), YFP fluorescence, overnight. Potency, µM (highest dose often 46.1 µM), for the others: at the highest dose activity, negative = active, hits mostly inhibitors. 410,000 compounds, 0.076% hits; note: potency is the fitted concentration of half-maximal effect; % is set by controls: 0 for no effect and ±100 for the full control effect; nearly all actives have a fitted effect of over 60% in size
Target sequence (Q9HC16 whole entry, looked up): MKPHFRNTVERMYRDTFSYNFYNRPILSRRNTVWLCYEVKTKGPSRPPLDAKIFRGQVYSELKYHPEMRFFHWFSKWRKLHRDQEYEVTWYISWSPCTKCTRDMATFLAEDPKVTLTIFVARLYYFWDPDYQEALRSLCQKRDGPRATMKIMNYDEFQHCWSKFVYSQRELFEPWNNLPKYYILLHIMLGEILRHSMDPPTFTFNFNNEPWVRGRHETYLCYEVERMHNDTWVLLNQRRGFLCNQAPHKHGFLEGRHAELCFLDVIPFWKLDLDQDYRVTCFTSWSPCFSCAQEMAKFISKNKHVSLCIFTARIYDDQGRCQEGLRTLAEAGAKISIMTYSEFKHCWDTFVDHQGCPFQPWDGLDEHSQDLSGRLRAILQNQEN
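HeLa cells stably expressing Vif and C-terminally eYFP-tagged A3G, seeded overnight at 37 deg C, then exposed to compound by pintool overnight at 37 deg C. Rise in yellow fluorescence (Ex 488/Em 500-530, Acumen) marks blocked Vif-driven A3G degradation.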
Parental c127i: counter-screen for epigenetic modulators: effect in parental c127i cells; shares compounds with Epigenetic derep; mouse c127i parental cells, fluorescent cell count, 30 h; Potency, µM, without a hit: top-dose fluorescent cell count, usual class: activators; 60 compounds, 20% hits
HCC4017 tox: HCC4017 cytotoxicity of epigenetic modulator hits; shares compounds with Epigenetic derep; HCC4017 NSCLC viability, CellTiter-Glo ATP luminescence, 72 h; Potency, µM (series often up to 46.1 µM), for inactives: at the top dose activity change, negative = cytotoxicity, actives largely listed as cytotoxic; 45 compounds, 30% hits; AID 493071
H358 viab: epigenetic modulators: cytotoxicity in H358 lung cancer cells | shares compounds with Epigenetic derep | H358 NSCLC viability, ATP luminescence, 72 h | Potency, µM (series often up to 46.1 µM), without a hit: at the top dose activity change, negative = viability loss, usual class: cytotoxic | 45 compounds, 30% hits | AID 493074
The depositor's hits bear a star; i = inactive; ? = inconclusive; · = not tested or not shown. Only some compounds are listed: those with a hit (about 0.49% of all), similar ones and a draw of the others. Unless noted, calls come from the whole dose curve; as a rule, active = well fitted curve in the direction sought with a large enough effect; inconclusive = small, poorly fitted or top-dose-only effect, or another doubt; inactive = no such curve, though single readings can be large; an effect the other way counts as inactive or inconclusive.

SMILES	LDHA inh	Vif-APOBEC3F blk	Apoferritin bind	Epigenetic derep	Vif-A3G inh	Parental c127i	HCC4017 tox	H358 viab
COc1ccc(S(=O)(=O)Nc2nc3ccccc3nc2Nc2ccc(NC(C)=O)cc2)cc1	-1.8	·	·	·	·	·	·	·
Oc1c(N=Nc2ccccn2)ccc2ccccc12	7.0	-13.7%	?	10µM*	-17.0%	2.0%	1.99µM*	1.25µM*
Cc1nc(CSc2nsc(/C=C/N(C)C)c2C#N)cs1	1.7	?	?	6.31µM*	?	10.0%	·	·
N#Cc1c(C(F)(F)F)cc(=O)n2c1[nH]c1ccccc12	-20.1	-28.1%	i	·	-6.5%	·	·	·
COc1cccc(-c2nc(-c3ccccc3)c(-c3ccccc3)[nH]2)c1OCC(=O)O	-10.3	-0.1%	-11.3%	·	0.1%	·	·	·
CCOn1c(=O)c[n+]([O-])c2ccccc21	-1.7	?	-3.2%	10µM*	?	28.0%	-3.1%	-5.2%
COc1ccc(C)cc1CN(C)C(=O)c1cc(=O)[nH]c2ccccc12	7.1	·	·	·	·	·	·	·
Fc1ccc(N2CCN(C3=Nc4cccc5cccc3c45)CC2)cc1	4.0	1.7%	?	8.1%	3.2%	·	·	·
CCOC(=O)c1cccc(NC(=O)c2cnn(-c3ccccc3)c2-n2cccc2)c1	-7.3	-5.1%	-16.8%	-4.3%	-5.1%	·	·	·
CN(C)S(=O)(=O)c1cccc(NC(=S)N/N=C/c2ccco2)c1	-15.5	7.8%	-7.4%	3.55µM*	-3.8%	6.0%	-1.4%	-3.2%
N#Cc1cnn(-c2cccc(Cl)c2)c1N	-5.6	3.4%	-6.3%	-1.1%	-0.1%	·	·	·
O=C(Cn1c(=O)n(Cc2ccc(F)cc2)c(=O)c2sc3ccccc3c21)Nc1ccc(F)cc1F	-2.1	-6.4%	-7.2%	?	0.5%	1.0%	·	·
COCCCNCCCOc1ccc(C(C)(C)c2ccccc2)cc1	-21.4	0.9%	?	0.0%	1.8%	·	·	·
O=S1(=O)CCN(Cc2ccccc2C(F)(F)F)CC1	-2.3	18.6%	-6.7%	-0.3%	0.3%	·	·	·
COc1ccc(NC(=O)CSc2nnc(C)c3ccccc23)cc1	2.0	-1.5%	-3.8%	·	-28.5%	·	·	·
CC1=NN(c2nc3ccccc3[nH]2)C(=O)C1Cc1ccccc1 (configuration not stated)	-12.0	?	-11.2%	?	?	7.0%	4.45µM*	7.91µM*
CCC(=O)N1CCN(c2ccc(NC(=O)c3ccc([N+](=O)[O-])o3)cc2Cl)CC1	-1.3	-11.1%	-23.2%	?	-10.2%	4.0%	2.81µM*	1.41µM*
Cc1c(C(=O)O)sc2nc(-c3cccs3)cc(C(F)(F)F)c12	-2.4	-17.0%	1.9%	·	1.4%	·	·	·
Cc1cc(N2CCN(c3ccc([N+](=O)[O-])c4cccnc34)CC2)c2ccccc2n1	1.7	3.55µM*	-11.5%	7.08µM*	?	14.1µM*	·	·
O=C(N/N=C/c1ccccn1)c1cc(-c2ccc(Cl)cc2)nc2ccccc12	-0.7	?	-23.1%	5.01µM*	?	3.0%	?	?
O=C(CN1CCN(c2ccc(F)cc2)CC1)Nc1nnc(-c2ccccc2)s1	-1.2	-11.1%	-11.3%	-1.0%	0.5%	·	·	·
CCOc1ccc(NC(=O)c2nc(S(=O)(=O)Cc3ccccc3F)ncc2Cl)cc1	-15.4	-2.4%	?	?	-1.2%	0.0%	7.05µM*	7.91µM*
CCc1ccc(NC(=O)C2CCC(CNS(=O)(=O)c3ccc4c(c3)CC(C)N4C(C)=O)CC2)cc1 (configuration not stated)	-13.0	-0.4%	-7.9%	?	7.2%	1.0%	?	-11.3%
O=C(Cc1ccc(Br)cc1)OCC(=O)c1ccc2c(c1)OCCO2	-0.5	-6.6%	?	0.0%	-0.3%	·	·	·
COc1ccc2c(C)nc(Nc3nc(-c4ccccc4)cc(=O)[nH]3)nc2c1	-7.7	8.9%	-10.7%	3.55µM*	-6.8%	6.0%	8.88µM*	4.45µM*
N#CC1=C(N)n2c(s/c(=C\c3cccs3)c2=O)=C(C#N)C1c1cccs1 (configuration not stated)	0.7	?	4.7%	10µM*	?	14.1µM*	·	·
